Screening results from PubChem BioAssay.
A selection: hits, their analogues and other compounds. The true share with any hit is near 9.2%.
Rab9 promoter act: qHTS Assay for Rab9 Promoter Activators; Huh7 Rab9 promoter-luciferase reporter, luminescence, 24 h; AID 485297, 2010; Potency, µM (titrated, usually from 9.22 µM), inactives show top-dose activation, negative = inhibition, usual class: activators; hit rate 2.8% among 320,000; also: % of control where 0% means no effect; nearly all actives have a fitted effect of over 60% in size
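Huh7 cells stably carrying Rab9 promoter–luciferase reporter, plated 1500 cells/well, compound added after 2 h and incubated 24 h at 37 °C; luciferase luminescence then read after 10 min with detection reagent.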
ELG1 genotoxic: qHTS screen for small molecules that induce genotoxicity in human embryonic kidney (HEK293T) cells expressing luciferase-tagged ELG1; Potency, µM (top dose mostly 46 µM), for inactives: at the highest dose activity change, positive = activation, hits mostly activators; hit rate 1.3% among 330,000; HEK293T ELG1-luciferase reporter, luminescence, 16 h; also: % of control where 0% means no effect; nearly all actives have a fitted effect of over 60% in size
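Step 1: seed 2,000 HEK293T ELG1-luciferase cells per well. Step 2: add compound or DMSO, incubate 16 hr at 37 °C. Step 3: ONE-Glo, 30 min at room temperature, read luminescence.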
NPC1 prom act: qHTS Assay for NPC1 Promoter Activators; Huh7 NPC1 promoter luciferase reporter, 24 h; Potency, µM (doses to about 9.22 µM), for the others: at the top dose activation, most hits filed as activators; hit rate 2.4% among 320,000; also: % of control where 0% means no effect; nearly all actives have a fitted effect of over 60% in size
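Readout is luciferase luminescence, reflecting NPC1 promoter activation in stably transfected Huh7 cells after 24 h compound exposure at 37 °C in reduced-serum medium with 10% FBS.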
FLuc modulator: qHTS profiling assay for firefly luciferase inhibitor/activator using purifed enzyme and Km concentrations of substrates (counterscreen for miR-21 project). purified FLuc, Km substrates, luminescence inhibition. Potency, µM (titrated, usually from 57.5 µM), inactives show at the top dose activity change, negative = inhibition, actives largely listed as inhibitors. hit rate 6.9% among 360,000. AID 588342, 2011;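 also: plate controls were vehicle for no effect and reference inhibitor for full effect; nearly all actives have a fitted effect of over 55% in size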
Target sequence (P08659 whole entry, looked up): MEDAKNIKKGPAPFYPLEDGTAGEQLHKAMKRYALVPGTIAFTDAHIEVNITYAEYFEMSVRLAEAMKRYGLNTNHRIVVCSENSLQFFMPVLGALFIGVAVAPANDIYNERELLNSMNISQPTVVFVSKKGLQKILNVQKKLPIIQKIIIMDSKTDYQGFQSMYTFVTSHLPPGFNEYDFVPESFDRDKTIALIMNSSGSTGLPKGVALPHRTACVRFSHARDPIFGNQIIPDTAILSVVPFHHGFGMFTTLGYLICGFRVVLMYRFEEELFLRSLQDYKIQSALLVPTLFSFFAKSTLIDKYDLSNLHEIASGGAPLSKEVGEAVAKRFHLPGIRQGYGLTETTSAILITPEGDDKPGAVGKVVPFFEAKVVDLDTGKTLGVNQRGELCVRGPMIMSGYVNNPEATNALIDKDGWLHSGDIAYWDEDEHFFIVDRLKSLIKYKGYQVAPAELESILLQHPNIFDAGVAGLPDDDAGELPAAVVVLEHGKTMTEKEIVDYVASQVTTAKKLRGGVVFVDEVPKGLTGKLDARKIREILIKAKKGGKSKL
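Purified P. pyralis luciferase, 10 nM final, with Km-level 10 uM D-luciferin and 10 uM ATP in 50 mM Tris acetate pH 7.5, 10 mM Mg acetate, 0.01% Tween-20, 0.05% BSA; 6-point qHTS titration about 60 µM downward; luminescence read.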
SMN2 splice enh: qHTS Assay for Enhancers of SMN2 Splice Variant Expression; HEK293 SMN2-luciferase splicing reporter, luminescence, 30-36 h; Potency, µM (doses to about 46.1 µM), for the others: top-dose activity change, positive = activation, hits mostly activators; hit rate 2.8% among 210,000; also: % of control where 0% means no effect; nearly all actives have a fitted effect of over 55% in size
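HEK293 cells carry an SMN2 […]–luciferase reporter in which exon 7 inclusion puts luciferase in frame. Cells were plated 10-12 h before compound addition, then incubated 30-36 h at 37C. ONE-Glo luminescence was read; sodium butyrate at 4.5 mM final served as control.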
ELG1 DNA repair: qHTS screen for small molecules that inhibit ELG1-dependent DNA repair in human embryonic kidney (HEK293T) cells expressing luciferase-tagged ELG1; HEK293T ELG1-luciferase reporter, luminescence, 16 h; DNA damage induced by 5-fluorouridine; Potency, µM (titrated, usually from 46.1 µM), inactives show at the highest dose activity change, negative = inhibition, actives largely listed as inhibitors; hit rate 2.3% among 330,000; AID 504467, 2011; also: % is scaled to controls: 0 for no effect and ±100 for the full control effect; nearly all actives have a fitted effect of over 55% in size
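Luminescence from the luciferase reporter, measured 30 min after ONE-Glo reagent at room temperature, was the read-out. Beforehand, 2,000 cells per well were exposed for 16 hr at 37 °C to 5-fluorouridine together with compound or vehicle.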
An asterisk follows results filed as active; ? = inconclusive; . = no result shown; [ ] = dose if it differs, or a comment. Calls follow the shape of the dose curve; as a rule, active = well fitted curve in the direction sought with a large enough effect; inconclusive = small, poorly fitted or top-dose-only effect, or another doubt; inactive = no such curve, though single readings can be large; an effect the other way counts as inactive or inconclusive. Potency is read from the fitted curve at half-maximal effect.

SMILES	Rab9 promoter act	ELG1 genotoxic	NPC1 prom act	FLuc modulator	SMN2 splice enh	ELG1 DNA repair
O=C(NCCCN1CCOCC1)c1cccc(S(=O)(=O)Nc2cc(Cl)ccc2Cl)c1	3.3%	-0.8%	-4.3%	?	-11.1%	-8.2%
COc1ccc(CC(=O)Nc2ccc(F)c(Cl)c2)cc1S(=O)(=O)N1CCOCC1	-5.7%	1.4%	-0.1%	0.1%	.	?
CCOC(=O)CSc1nc2sc3c(c2c(=O)[nH]1)CC(C)(CC)OC3 (centres undefined)	-2.7%	0.8%	2.2%	-2.4%	-11.2%	12.8%
CCOc1cccc(C(=O)NC(=S)Nc2ccccc2)c1	?	?	?	6.75µM*	11.2µM*	?
O=C1CCCc2nc(N3CCN(Cc4ccccc4)CC3)ncc21	0.3%	-9.9%	-3.6%	-1.8%	-27.9%	?
O=C(CSc1ncn[nH]1)Nc1ccc2c(c1)OCCO2	?	?	11.8%	?	5.4%	?
Cc1ccc(N(CC(=O)NCc2ccc(F)cc2)C(=O)c2snc(C(N)=O)c2N)cc1C	1.4%	10.0%	0.7%	0.7%	.	8.3%
CCCn1ncc(CN2CCC(n3nccc3NC(=O)c3ccccc3Cl)CC2)c1C	8.4%	0.5%	0.0%	-0.3%	.	15.4%
O=C(Nc1cccc(NC(=O)c2cccs2)c1)c1ccc(Br)o1	3.7%	-1.4%	-1.1%	23.9µM*	.	-24.3%
C=CCn1cnc2c(c1=O)c1nc3ccccc3nc1n2/N=C/c1ccccn1	-5.4%	-9.5%	-0.5%	-8.4%	-11.0%	11.6µM*
Cc1ccc(-c2cc(C(=O)N/N=C/c3ccco3)n[nH]2)s1	0.8%	-0.5%	-0.9%	?	-3.3%	11.3%
CCCCOC(=O)c1sc2nc(C)cc(C)c2c1N	2.82µM*	?	3.55µM*	10.7µM*	.	?
CCOc1nc(NCCO)nc(Nc2ccc([N+](=O)[O-])cc2)n1	-5.6%	1.1%	-3.4%	0.2%	2.6%	10.3µM*
COc1ccc2cc3cc(C(=O)N4CCN(c5ccccc5)CC4)oc3nc2c1	-1.1%	-0.9%	-1.4%	?	-41.1%	19.5%
COc1ccc(NS(=O)(=O)c2ccc3c(c2)CCC(=O)N3)cc1O	2.0%	-2.3%	-7.5%	5.8%	.	11.2%
C=CCn1c(C)csc1=Nc1ccc(C(C)=O)cc1	?	?	?	19µM*	-17.4%	?
COc1ccc(-c2csc3ncnc(N4CCN(CCO)CC4)c23)cc1	-7.1%	-3.7%	4.4%	-1.1%	.	-26.6%
COc1ccc(NC(=O)CCNS(=O)(=O)c2ccc3c(c2)CC(C)N3C(C)=O)cc1 (centres undefined)	-6.9%	-1.6%[9.26 µM]	-1.0%	-0.6%	.	-8.1%
CC(=O)c1cnc2c(-c3ccccc3)c(-c3ccccc3)nn2c1C	-4.8%	-6.5%	-1.6%	9.9%	.	-11.4%
Cc1ccc(C(=O)Nc2ccc(C(=O)N/N=C/c3ccc(C)o3)cc2)cc1	27.7%	0.3%	14.5%	?	.	?
Cc1ccc(/C=C/c2onc(C)c2S(=O)(=O)N2CCC(C(=O)NCc3ccc(Cl)cc3)CC2)cc1	.	.	.	2.2%	.	.
CCCCOc1ccc(-c2nc(SCC(N)=O)n[nH]2)cc1	25.5%	11.9%	?	10.7µM*	9.6%	?
COc1ccc(NC(=O)CSc2nccn2Cc2ccco2)c(OC)c1	?	?	21.1%	19µM*	.	?
COc1ccc(NC(=O)Nc2ccccc2F)cc1	0.447µM*	2.59µM*	0.562µM*	3.38µM*	11.2µM*	?
CC(=O)Nc1ccc(C(=O)Nc2nc(-c3cccnc3)cs2)cc1	0.6%	-2.0%	-1.3%	?	?	1.2%
SMILES	Rab9 promoter act	ELG1 genotoxic	NPC1 prom act	FLuc modulator	SMN2 splice enh	ELG1 DNA repair
Cc1ccc2c(c1)C(c1ccncc1)=NNC(c1ccccc1)=N2	2.82µM*	6.7%	?	16.9µM*	.	?
COc1ccc2occ(C(=O)c3ccc(N)cc3)c2c1	0.631µM*	?	1.41µM*	6.01µM*	.	?
COc1cccc2cc(-c3csc(NC(=O)CCC(=O)NCCCN4CCC(C)CC4)n3)c(=O)oc12	0.708µM*	?	1.41µM*	9.53µM*	.	?
COc1ccc(F)cc1C(=O)C1CCCN(Cc2c(C)n(C)n(-c3ccccc3)c2=O)C1 (centres undefined)	-5.5%	-2.4%	-2.8%	0.0%	.	2.0%
O=C(c1cccnc1)N1CCCc2ccccc21	7.5%	2.7%	0.5%	3.3%	-2.8%	13.0%
Cc1ccc(Cn2c(SCC(=O)NCC3CCCO3)nc3c2c(=O)n(C)c(=O)n3C)cc1 (centres undefined)	0.9%	0.1%	0.5%	-3.0%	.	?
Cc1ccc(NS(=O)(=O)c2ccc3c(c2)CCN3C(=O)CCC(=O)O)cc1Cl	-0.3%	2.8%	-1.9%	-0.3%	.	0.0%
CCCCc1ccc(-c2nc(N)n[nH]2)cc1	1.58µM*	?	3.16µM*	6.01µM*	6.31µM*	?
Clc1ccc(Nc2nc(-c3cccnc3)cs2)cc1	5.9%	?	-0.5%	10.7µM*	22.5%	?
COc1ccc(/C=N/Nc2nc(Nc3ccccc3)nc(N3CCCCC3)n2)c(OC)c1	-2.6%	-1.7%	-2.4%	6.75µM*	-21.5%	20.6µM*
COC(=O)Cc1ccc(NC(=O)c2ccccc2Br)cc1	1.9%	10.3%	12.1%	16.9µM*	4.8%	?
Cc1cc(C)c(NC(=O)COC(=O)CCn2c(C)csc2=O)c(C)c1	14.2%	0.9%	-3.1%	5.5%	.	11.6%
Cc1cc(N/N=C/c2ccccc2Cl)nc(NCc2ccccc2)n1	-5.2%	-7.5%	-2.0%	7.57µM*	-31.0%	?
